A short description of experiment [1]: APR_HepG2_NuclearSize_72hr: Apredica 72-hour HepG2 Assay for Nuclear Size (AID 2282925). The conditions noted are these: high-content imaging, actives raise or lower the signal. In outline: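 HepG2 cells were exposed to compounds at ten concentrations from 0.39 to 200 uM (duplicate, 0.5% DMSO final) for 72 hr. After fixation in 3.7% formaldehyde, nuclei were stained with Hoechst 33342 (2 ug/mL) and imaged at 20x.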

A short description of experiment [2]: ATG_CRE_CIS: Attagene CIS-FACTORIAL HepG2 Assay for human cAMP Responsive Element (CRE) binding protein 3 (AID 2282926). The conditions noted are these: HepG2 CRE cis-reporter, Attagene multiplexed mRNA; actives raise or lower the signal. The procedure, abridged: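 Transfected HepG2 were treated for 24 hours, then RNA was extracted and reporter cDNA amplified with sequence-specific primers. Labelled fragments were separated by capillary electrophoresis, and the CRE signal was fitted bidirectionally with DMSO as baseline.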

The target of experiment [3] is CCAAT/enhancer-binding protein beta (Homo sapiens) (UniProt P17676). The experiment can be described thus: ATG_C_EBP_CIS: Attagene CIS-FACTORIAL HepG2 Assay for human CCAAT/Enhancer Binding Protein (C/EBP) beta (AID 2282927). The conditions noted are these: HepG2 Attagene cis-factorial transcription factor reporter; actives raise or lower the signal. In outline:
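Following a 24 h incubation with test chemical, transfected HepG2 cells yielded RNA whose reporter transcripts were quantified by RT-PCR and fluorescent capillary electrophoresis, with DMSO serving as baseline for bidirectional fitting.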

The nature of experiment [4]: ATG_CMV_CIS: Attagene CIS-FACTORIAL HepG2 Assay for human CMV (Internal Marker) (AID 2282928).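 Also: endpoint acts as a background internal control marker rather than a target.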 The conditions noted are these: HepG2 CMV promoter reporter, transcription factor profiling; actives raise or lower the signal. In outline: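 Cell system: HepG2, transiently transfected multiple reporter units under cis promoters. Exposure: 24 h. Detection: RT-PCR, FAM labeling, HpaI digestion, capillary electrophoresis. Analysis: bidirectional, DMSO baseline.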

Experiment [5] is described as follows: ATG_DR4_LXR_CIS: Attagene CIS-FACTORIAL HepG2 Assay for human Liver X Receptor (LXR), DR4 submotif (AID 2282929). The conditions noted are these: HepG2 Attagene DR4 cis-reporter, mRNA transcription; actives raise or lower the signal. In outline:
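HepG2, transient MRTU transfection, cis-element (DR4) promoter; 24 h compound exposure; total RNA → oligo(dT) RT → PCR → 6-FAM primer extension → HpaI cut → CE. Gain/loss vs DMSO, bidirectional fit.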

Experiment [6] addresses Aryl hydrocarbon receptor (Homo sapiens) (UniProt P35869). The experiment can be described thus: ATG_Ahr_CIS: Attagene CIS-FACTORIAL HepG2 Assay for human Aryl Hydrocarbon Receptor (Ahr) (AID 2282930). The conditions noted are these: HepG2 AhR cis-factorial reporter transcription; actives raise or lower the signal. In outline:
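Values derive from bidirectional fitting against DMSO negative control. Underlying signal: cis-element reporter mRNA in transiently transfected HepG2, harvested 24 h post-dose and measured by RT-PCR plus capillary electrophoresis.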

Experiment [7] in a line: ATG_AP_1_CIS: Attagene CIS-FACTORIAL HepG2 Assay for human Activator Protein 1 (AP-1) (AID 2282931). The conditions noted are these: HepG2 Attagene cis-factorial AP-1 reporter mRNA; actives raise or lower the signal. The procedure, abridged: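 Transient MRTU transfection of HepG2 → 24 h chemical treatment → RNA isolation, RT-PCR, 6-FAM labelling, HpaI digest → capillary electrophoresis. Fit: bidirectional, DMSO negative control.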

Experiment [8] in a line: ATG_BRE_CIS: Attagene CIS-FACTORIAL HepG2 Assay for human Bone Morphogenetic Protein (BMP) Response Element (BRE) (AID 2282933). The conditions noted are these: HepG2 BMP response element reporter, Attagene transcription factor profiling; actives raise or lower the signal. In outline:
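After a 24 h chemical treatment, transiently transfected HepG2 cells were lysed for RNA; reporter transcripts were quantified by fluorescent RT-PCR and capillary electrophoresis, normalised to DMSO.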

Experiment [9] deals with Retinoic acid receptor alpha (Homo sapiens) (UniProt P10276). The experiment can be described thus: ATG_DR5_RAR_CIS: Attagene CIS-FACTORIAL HepG2 Assay for human Retinoic Acid Receptor Alpha (RARE), DR5 submotif (AID 2282934).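 As to AC50: reporter responds to endogenous RAR alpha beta and gamma in HepG2 not RARA alone.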 The conditions noted are these: HepG2 Attagene cis-factorial RARE DR5 reporter, mRNA; actives raise or lower the signal. In outline: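 Endpoint fitted in both directions relative to DMSO as negative control. It reflects DR5 cis-element reporter mRNA induction in transiently transfected HepG2 cells, measured 24 h after dosing through RT-PCR and fluorescent capillary electrophoresis.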
Chain of Retinoic acid receptor alpha (Homo sapiens) (P10276 whole entry, looked up): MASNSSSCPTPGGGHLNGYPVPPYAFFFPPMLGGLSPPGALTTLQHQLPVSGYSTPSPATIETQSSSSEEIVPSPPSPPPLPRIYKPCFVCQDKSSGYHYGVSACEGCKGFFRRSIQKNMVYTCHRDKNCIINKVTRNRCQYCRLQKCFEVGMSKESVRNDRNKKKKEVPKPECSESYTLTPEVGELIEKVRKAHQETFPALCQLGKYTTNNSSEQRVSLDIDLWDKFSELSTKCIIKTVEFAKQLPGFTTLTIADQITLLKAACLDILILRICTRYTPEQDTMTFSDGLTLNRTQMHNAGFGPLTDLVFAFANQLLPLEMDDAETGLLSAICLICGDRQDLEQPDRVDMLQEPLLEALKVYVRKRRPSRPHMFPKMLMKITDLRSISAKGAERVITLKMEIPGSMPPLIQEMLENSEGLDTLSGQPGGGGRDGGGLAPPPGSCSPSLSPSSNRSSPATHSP

Experiment [10] deals with Transcription factor E2F1 (Homo sapiens) (UniProt Q01094). The experiment can be described thus: ATG_E2F_CIS: Attagene CIS-FACTORIAL HepG2 Assay for human E2F Transcription Factor 1 (AID 2282935). The conditions noted are these: HepG2 Attagene cis-reporter, E2F reporter RNA transcripts; actives raise or lower the signal. In outline: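 HepG2 cells transiently transfected with multiplexed cis-element reporter units, dosed for 24 h. Reporter mRNA measured by RT-PCR, 6-FAM primer-extension labeling, HpaI digestion and capillary electrophoresis; bidirectional fit versus DMSO baseline.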
Chain of Transcription factor E2F1 (Homo sapiens) (Q01094 whole entry, looked up): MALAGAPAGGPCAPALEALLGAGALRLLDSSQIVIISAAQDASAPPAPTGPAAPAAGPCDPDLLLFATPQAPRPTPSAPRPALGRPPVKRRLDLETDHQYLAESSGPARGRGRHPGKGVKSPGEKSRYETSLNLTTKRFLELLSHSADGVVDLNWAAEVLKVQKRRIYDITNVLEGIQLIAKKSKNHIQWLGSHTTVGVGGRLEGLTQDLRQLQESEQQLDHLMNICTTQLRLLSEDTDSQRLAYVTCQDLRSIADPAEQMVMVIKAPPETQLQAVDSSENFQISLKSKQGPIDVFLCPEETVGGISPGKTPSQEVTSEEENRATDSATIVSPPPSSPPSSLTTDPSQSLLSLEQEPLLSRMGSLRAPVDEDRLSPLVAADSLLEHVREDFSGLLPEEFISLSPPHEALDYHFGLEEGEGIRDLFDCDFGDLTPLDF

A short description of experiment [11]: ATG_E_Box_CIS: Attagene CIS-FACTORIAL HepG2 Assay for human Enhancer Box (E-box) (AID 2282936). The conditions noted are these: HepG2 E-box cis-reporter transcription, actives raise or lower the signal. In outline: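 HepG2 cells transiently transfected with multiplexed cis-element reporter units sensing endogenous transcription factor activity; 24 h compound exposure. Reporter mRNA measured by RT-PCR, 6-FAM primer extension, HpaI digestion and capillary electrophoresis; bidirectional fit versus DMSO.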

Experiment [12] in a line: ATG_M_61_CIS: Attagene CIS-FACTORIAL HepG2 Assay for M61 Transcription Factor (Internal Marker) (AID 2282937). The conditions noted are these: HepG2 Attagene CIS-FACTORIAL M61 internal marker reporter; actives raise or lower the signal. In outline:
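Human liver HepG2, transient MRTU transfection (cis promoter elements), 24 h compound. Total RNA → oligo(dT) RT → PCR → FAM label → HpaI → CE. Internal background marker; bidirectional fitting, DMSO = baseline.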

Experiment [13] in a line: ATG_EGR_CIS: Attagene CIS-FACTORIAL HepG2 Assay for human Early Growth Response 1 (EGR1) (AID 2282938). The conditions noted are these: HepG2 Attagene CIS-FACTORIAL EGR reporter mRNA; actives raise or lower the signal. The procedure, abridged: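 Transient transfection of human HepG2 with multiple cis-regulated reporter units, chemical exposure 24 h, total RNA isolated. Reverse transcription, PCR, fluorescent labelling and capillary electrophoresis quantify reporter transcripts; activity fitted bidirectionally against DMSO.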

The nature of experiment [14]: ATG_ERE_CIS: Attagene CIS-FACTORIAL HepG2 Assay for Estrogen Response Element (ERE) (AID 2282940). The conditions noted are these: HepG2 ERE cis-reporter, Attagene RNA transcript; actives raise or lower the signal. The procedure, abridged: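 Measuring endogenous transcription factor output, the assay doses transfected HepG2 cells for 24 hours and quantifies reporter transcripts by fluorescent RT-PCR and capillary electrophoresis, with DMSO as baseline.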

Experiment [15] addresses Hepatocyte nuclear factor 3-beta (Homo sapiens) (UniProt Q9Y261). The experiment can be described thus: ATG_FoxA2_CIS: Attagene CIS-FACTORIAL HepG2 Assay for human Forkhead box A2 (FOXA2) (AID 2282942). The conditions noted are these: HepG2 cis-reporter transcription factor activity, 24 h; actives raise or lower the signal. The procedure, abridged: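 Transient MRTU transfection of HepG2 liver cells; 24 h treatment; total RNA → oligo(dT) RT → PCR → FAM primer extension → HpaI cut → CE. Bidirectional fit vs DMSO.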

The nature of experiment [16]: ATG_FoxO_CIS: Attagene CIS-FACTORIAL HepG2 Assay for human Forkhead box O (FoxO) (AID 2282943). The conditions noted are these: HepG2 Attagene cis-reporter, FoxO element, mRNA; actives raise or lower the signal. The procedure, abridged: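 Values reflect reporter mRNA induction or loss in HepG2 cells 24 h post-dosing, fitted bidirectionally with DMSO as negative control and baseline. Detection used RT-PCR and fluorescence capillary electrophoresis.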

Experiment [17] in a line: ATG_GATA_CIS: Attagene CIS-FACTORIAL HepG2 Assay for human GATA Binding Protein (AID 2282944). The conditions noted are these: HepG2 GATA cis-element reporter, Attagene multiplex mRNA; actives raise or lower the signal. In outline: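 Measures endogenous transcription factor-driven reporter mRNA in HepG2 cells transiently carrying cis-regulated constructs. 24 h dosing; RNA via oligo(dT) reverse transcription, PCR, HpaI digestion, capillary electrophoresis; fitted relative to DMSO.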

Experiment [18] can be described thus: ATG_AP_2_CIS: Attagene CIS-FACTORIAL HepG2 Assay for human Activator Protein 2 (AP-2) (AID 2282932). The conditions noted are these: HepG2 AP-2 cis-reporter, Attagene transcription factor profiling; actives raise or lower the signal. The procedure, abridged: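 HepG2 cells were transiently transfected with multiple cis-promoter reporter transcription units and dosed for 24 h. Reporter mRNA was measured by RT-PCR with capillary electrophoresis fluorescence; bidirectional fits relative to DMSO baseline.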

A short description of experiment [19]: ATG_M_19_CIS: Attagene CIS-FACTORIAL HepG2 Assay for M19 Transcription Factor (Internal Marker) (AID 2282939). The conditions noted are these: HepG2 Attagene CIS-FACTORIAL M19 internal marker reporter; actives raise or lower the signal. The procedure, abridged:
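In this multiplexed cell assay, transiently transfected HepG2 reporter units report endogenous transcription-factor activity; after 24 hours of treatment, labelled reporter cDNA fragments are quantified by capillary electrophoresis and fitted bidirectionally against DMSO.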

A short description of experiment [20]: ATG_Ets_CIS: Attagene CIS-FACTORIAL HepG2 Assay for human Erythroblast Transformation Specific (ETS) (AID 2282941). The conditions noted are these: HepG2 ETS cis-reporter transcription, actives raise or lower the signal. In outline:
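After transient cis-reporter transfection, HepG2 cells receive test chemical for 24 h. Reporter mRNA levels, measured by RT-PCR and capillary electrophoresis fluorescence, are analysed bidirectionally relative to the DMSO baseline.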

Several values for one entry are separate records, joined by “and”; a condition that tells them apart may be missing. Equal values may be shown once. The source holds several records for some structures; these can differ, active in one and inactive in another. Activity calls are given as the source filed them. The calls were made as follows: active = hit-call score of the fitted dose curve at least 0.9, where 1 is the maximum; inactive = score below 0.9.

Chain of Hepatocyte nuclear factor 3-beta (Homo sapiens) (Q9Y261 whole entry, looked up): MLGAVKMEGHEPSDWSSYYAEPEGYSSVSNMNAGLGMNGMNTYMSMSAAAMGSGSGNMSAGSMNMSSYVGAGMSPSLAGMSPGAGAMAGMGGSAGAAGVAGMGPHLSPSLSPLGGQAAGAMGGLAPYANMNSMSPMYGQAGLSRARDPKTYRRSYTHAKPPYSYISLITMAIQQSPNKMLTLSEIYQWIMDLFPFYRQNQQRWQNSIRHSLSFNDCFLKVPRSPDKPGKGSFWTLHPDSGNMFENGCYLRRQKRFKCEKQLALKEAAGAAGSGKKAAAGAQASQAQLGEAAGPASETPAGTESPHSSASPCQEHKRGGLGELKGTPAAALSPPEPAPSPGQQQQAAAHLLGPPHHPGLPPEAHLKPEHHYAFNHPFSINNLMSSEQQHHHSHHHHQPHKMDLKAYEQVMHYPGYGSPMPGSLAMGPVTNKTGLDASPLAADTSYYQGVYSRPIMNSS
Chain of CCAAT/enhancer-binding protein beta (Homo sapiens) (P17676 whole entry, looked up): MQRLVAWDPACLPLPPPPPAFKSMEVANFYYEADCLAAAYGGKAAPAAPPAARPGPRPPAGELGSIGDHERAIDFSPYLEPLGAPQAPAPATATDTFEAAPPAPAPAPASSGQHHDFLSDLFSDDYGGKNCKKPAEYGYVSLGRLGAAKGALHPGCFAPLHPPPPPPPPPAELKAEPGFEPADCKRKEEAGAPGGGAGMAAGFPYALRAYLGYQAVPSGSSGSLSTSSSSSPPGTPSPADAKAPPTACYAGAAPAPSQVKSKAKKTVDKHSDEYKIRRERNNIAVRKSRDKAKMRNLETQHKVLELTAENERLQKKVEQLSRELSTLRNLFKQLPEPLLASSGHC
Chain of Aryl hydrocarbon receptor (Homo sapiens) (P35869 whole entry, looked up): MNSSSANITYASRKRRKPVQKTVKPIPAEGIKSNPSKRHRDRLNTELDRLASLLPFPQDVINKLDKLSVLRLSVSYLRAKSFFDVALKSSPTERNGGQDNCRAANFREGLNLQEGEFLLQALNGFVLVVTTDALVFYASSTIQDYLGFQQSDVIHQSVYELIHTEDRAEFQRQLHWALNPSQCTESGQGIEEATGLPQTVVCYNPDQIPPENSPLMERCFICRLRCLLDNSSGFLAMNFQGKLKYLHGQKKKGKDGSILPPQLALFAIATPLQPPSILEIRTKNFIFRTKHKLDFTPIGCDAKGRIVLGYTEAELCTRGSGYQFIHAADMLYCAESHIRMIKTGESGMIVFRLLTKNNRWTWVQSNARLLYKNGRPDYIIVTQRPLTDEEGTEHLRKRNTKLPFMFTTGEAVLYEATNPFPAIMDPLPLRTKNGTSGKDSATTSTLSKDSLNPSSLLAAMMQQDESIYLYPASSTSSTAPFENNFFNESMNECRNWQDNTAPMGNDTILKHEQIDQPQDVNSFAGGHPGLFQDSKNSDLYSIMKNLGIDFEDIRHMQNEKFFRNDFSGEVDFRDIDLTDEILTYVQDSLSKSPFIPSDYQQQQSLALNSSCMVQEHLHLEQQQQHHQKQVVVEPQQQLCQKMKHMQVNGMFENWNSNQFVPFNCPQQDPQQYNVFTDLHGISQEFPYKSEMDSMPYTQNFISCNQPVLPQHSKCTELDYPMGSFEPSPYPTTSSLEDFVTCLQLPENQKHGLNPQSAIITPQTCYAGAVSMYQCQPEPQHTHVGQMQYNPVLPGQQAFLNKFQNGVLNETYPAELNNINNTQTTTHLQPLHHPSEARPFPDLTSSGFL

As to `CC#C[C@]1(O)CC[C@H]2[C@@H]3CCC4=CC(=O)CCC4=C3[C@@H](c3ccc(N(C)C)cc3)C[C@@]21C`, the outcome in experiment [1], in experiment [2], in experiment [3], in [4], in [6] and in experiment [7] was inactive. The molecule was called inactive in [9], in experiment [10], in [11], in experiment [12], in experiment [14] and in [15]. Moreover, the molecule was called inactive in experiment [16] and in [17]. For the same molecule, the AC50 in [2] was 49.8 µM (active) and 47.6 µM (active) and 23.3 µM (active); in experiment [4], 56.9 µM (active); in [5] it was 10.4 µM (active) [middle of 4 runs]; in experiment [6] it was 6.86 µM (active) and 5.91 µM (active); in experiment [7], 27.6 µM (active) and 66.9 µM (active) and 63.5 µM (active); in [8], 22.4 µM (active) [middle of 4 runs]. Moreover, the results for the AC50 in experiment [9], in experiment [13] and in experiment [15] were 7.96 µM (active), 9.86 µM (active) [middle of 4 runs] and 58.4 µM (active), respectively.

For the molecule `COc1cc(CCC(=O)CC(=O)CCc2ccc(O)c(OC)c2)ccc1O`, the call in experiment [1], in experiment [2], in experiment [3], in experiment [4], in experiment [5] and in experiment [6] was inactive. For the same molecule, the result in [7], in experiment [18], in [8], in experiment [9], in [10] and in experiment [11] was inactive. The molecule was called inactive in experiment [12], in [13], in experiment [19], in experiment [14], in [20] and in experiment [15]. The result in [16] and in experiment [17] was inactive.

Regarding `CCCCC(CC)COC(=O)CCCCC(=O)OCC(CC)CCCC` (configuration not stated), the molecule was called inactive in [1], in experiment [2], in experiment [3], in experiment [4], in [5] and in [7]. The outcome in experiment [18], in experiment [8], in experiment [9], in [10], in [11] and in experiment [12] was inactive. The outcome in experiment [13], in [19], in experiment [14], in [20], in experiment [15] and in [16] was inactive. In addition, the call in [17] was inactive. In addition, the AC50 in [6] is 87.3 µM (active).

As to `c1ccc2cc3c(ccc4ccccc43)cc2c1`, the outcome in experiment [1], in experiment [2], in [3], in experiment [4], in [5] and in experiment [7] was inactive. Further, the molecule was classed as inactive in [18], in experiment [8], in [9], in experiment [10], in [11] and in [12]. For the same molecule, the molecule was called inactive in [13], in experiment [20], in experiment [15], in [16] and in [17]. Besides, the AC50 in [5] is 1.7 µM (active) and 1.25 µM (active) and 3.19 µM (active); in [7], 2.33 µM (active); in experiment [11], 1.59 µM (active) and 4.58 µM (active) and 2.65 µM (active); in [13] it was 2.26 µM (active); in [14], 2.82 µM (active) [middle of 4 runs].

`CC(C)(C)c1cc(C(C)(C)C)c(O)c(C(C)(C)C)c1`: the molecule was called inactive in [1], in experiment [2], in experiment [3], in experiment [4], in experiment [5] and in experiment [6]. The call in [8], in experiment [10], in [11], in experiment [12], in [13] and in [14] was inactive. Also, the result in experiment [15], in [16] and in [17] was inactive. Moreover, the AC50 is 74.9 µM (active) in experiment [4]; 76.4 µM (active) and 27 µM (active) in experiment [7].

For the origin of these results see PubChem BioAssay (EPA / NIEHS).
